From PubChem BioAssay (NCATS) come the findings set out here.

Inconclusive results are not listed. Where a call stands in place of a potency, no number is given. Calls of active or inactive are those of the source. Calls come from the whole dose curve; as a rule, active = well fitted inhibition curve with a large enough effect; inconclusive = small, poorly fitted or top-dose-only effect; inactive = no such curve, though single readings can be large or run the other way. Where a SMILES comes first, the peptide text is derived from it. [ ]: non-standard residue; d: D form.

This assay in a line: Primary qHTS for inhibitors of nuclear receptor binding SET domain protein 2 (NSD2) in an RCH-ACV wild type WT cells (2C) (AID 1645877). Note: nearly all actives have a fitted effect of over 70% in size. The conditions noted are these: RCH-ACV (leukaemia line) NSD2 WT (2C) viability, CellTiter-Glo, 72 h; series mostly up to 44.9 µM. Background: In qHTS, concentration-response curves come from the screen itself.
As to `COc1cc(/C=C/CO)ccc1O[C@@H]1O[C@H](CO)[C@@H](O)[C@H](O)[C@H]1O`, the Potency entry is “inactive”.

Turning to `C=CC(C)(C)C1(CC2NC(=O)C3CCCN3C2=O)C(=O)Nc2cc3c(cc21)C=CC(C)(C)O3` (configuration not stated), the Potency result was “inactive”.

On to `CC(C)C1=CCC(C)(O)C(OC2OC(CO)C(O)C(O)C2O)C1` (configuration not stated), for which the Potency entry is “inactive”.

Regarding `CC(=O)O[C@H](C[C@@H](C)[C@H]1C(=O)[C@H](O)[C@@]2(C)[C@@H]3CCC4C(C)(C)[C@@H](O[C@@H]5OC[C@H](O)[C@H](O)[C@H]5O)CC[C@@]45C[C@@]35CC[C@]12C)[C@@H]1OC1(C)C` (some centres not stated), the Potency entry is “inactive”.

As to `O=c1ccn(C2OC(CO)C(O)C2O)c(=O)[nH]1` (configuration not stated), the Potency entry was “inactive”.

Regarding `CC(=O)N[C@H](Cc1ccc(O)cc1)C(=O)N[C@H](CCCN=C(N)N)C(=O)N[C@H](Cc1ccccc1)C(N)=O` (Ac-[dY]-[dR]-[dF]-NH2), the Potency entry was “inactive”.

Turning to `CO/N=C(/C(=O)N[C@@H]1C(=O)N2C(C(=O)O)=C(CSC(=O)c3ccco3)CS[C@H]12)c1csc(N)n1`, the Potency entry was “inactive”.
